Among all 5,500 compounds or so, about 2,000 (36%) were called active. Roughly 18% stayed inconclusive and do not appear here. Cut-off read from the data, not from the text of the source: active = normalized growth mostly below about 0.91 (no sharp cut-off); inconclusive = no clear call, values can overlap the other calls; inactive = mostly above about 0.92. The list shows a part of the results.
Experiment: chemical genetic growth profiling, strain panel (AID 1159580);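 note: tested at 20 µM; growth read once vehicle control cultures reached saturation at 30 °C; 1 = growth at the plate median or of vehicle wells; lower values mean less growth of the strain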
Settings: growth OD

Measured: normalized growth

COc1cc2c(cc1OC)CC(=O)OC2
inactive: S. cerevisiae deletion strains, locus YAL013W, strain DEP1, active compounds read low 0.985 | S. cerevisiae deletion strains, locus YBR229C, strain ROT2, active compounds read low 0.984 | S. cerevisiae deletion strains, locus YCL061C, strain MRC1, active compounds read low 1 | S. cerevisiae deletion strains, locus YDL101C, strain DUN1, active compounds read low 0.984 | S. cerevisiae deletion strains, locus YDR150W, strain NUM1, active compounds read low 0.966 | S. cerevisiae deletion strains, locus YEL061C, strain CIN8, active compounds read low 1 | S. cerevisiae deletion strains, locus YGR078C, strain PAC10, active compounds read low 1.01 | S. cerevisiae deletion strains, locus YHR030C, strain SLT2, active compounds read low 1.06 | S. cerevisiae deletion strains, locus YHR087W, strain rtc3, active compounds read low 0.997 | S. cerevisiae deletion strains, locus YJR043C, strain POL32, active compounds read low 0.993 | S. cerevisiae deletion strains, locus YJR075W, strain HOC1, active compounds read low 0.995 | S. cerevisiae deletion strains, locus YKL190W, strain CNB1, active compounds read low 1 | S. cerevisiae deletion strains, locus YLR058C, strain SHM2 (second series), active compounds read low 0.994 | S. cerevisiae deletion strains, locus YLR085C, strain ARP6, active compounds read low 1.03 | S. cerevisiae deletion strains, locus YLR262C, strain YPT6, active compounds read low 1.16 | S. cerevisiae deletion strains, locus YML094W, strain GIM5, active compounds read low 0.999 | S. cerevisiae deletion strains, locus YMR219W, strain ESC1, active compounds read low 0.971 | S. cerevisiae deletion strains, locus YMR263W, strain SAP30, active compounds read low 0.994 | S. cerevisiae deletion strains, locus YNL128W, strain TEP1, active compounds read low 1 | S. cerevisiae deletion strains, locus YNL153C, strain GIM3, active compounds read low 1.03 | S. cerevisiae deletion strains, locus YNL298W, strain CLA4 (second series), active compounds read low 1.04 | S. cerevisiae deletion strains, locus YNL322C, strain KRE1, active compounds read low 0.979 | S. cerevisiae deletion strains, locus YNR030W, strain Alg12, active compounds read low 1.02 | S. cerevisiae deletion strains, locus YPL055C, strain LGE1, active compounds read low 0.935 | S. cerevisiae deletion strains, locus YPL241C, strain CIN2, active compounds read low 1 | S. cerevisiae deletion strains, locus YPR135W, strain CTF4, active compounds read low 1.04 | S. cerevisiae strains, strain wild type, active compounds read low 1.01
active: S. cerevisiae deletion strains, locus YLR039C, strain RIC1, active compounds read low 1.23 [resistant]

From PubChem BioAssay AID1159580 (chemical genetic matrix, 2015)
